hgDAF-12 ag – hgDAF-12 agonism, primary luciferase screen; HEK293 GAL4-hgDAF12 UAS-luciferase reporter, agonist luminescence; normalized to butyrate control; activation, % at 6.8 µM; hit rate 1.8% among 370,000; AID 687014;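 active = activation above a cutoff set at the mean of all screened compounds plus 3 SD, cut at about 10% in these data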;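 note: 0% = DMSO wells and 100% = sodium butyrate wells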
hcDAF12 agonist – H. contortus DAF-12 activation, primary screen. HEK293 hcDAF-12 lit1-tk-luc reporter, luminescence; 0% DMSO, 100% Δ7-dafachronic acid. activation, % at 6.8 µM. hit rate 1.4% among 370,000;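 active = activation above the mean of all tested compounds plus 3 SD, cut at about 5.5% in these data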;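 note: 100% = response to 3 µM Δ7-dafachronic acid high control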
ssDAF-12 act – S. stercoralis DAF-12 activation, primary screen. HEK293 ssDAF-12/GRIP1 lit1-tk-luc reporter, luminescence; % of 3 µM dafachronic acid response. AID 652126. activation, % at 6.8 µM. hit rate 1% among 370,000;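 active = activation above the mean over all tested compounds plus 3 SD, cut at about 0.9% in these data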;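 note: 0% = DMSO-only wells and 100% = 3 µM delta7-dafachronic acid wells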
SMARCA2 activ – increases SMARCA2 function in MMTV reporter cells; activation, % at 9.1 µM; AID 652017; hit rate 1% among 370,000; MG213 cells, MMTV-luciferase reporter, dexamethasone, overnight; in the data active = activation above about 7.8%;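 note: 0% = vehicle wells and 100% = reference activator wells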
DAX1 inh-1 – inhibitors of human orphan nuclear receptor DAX1 (NR0B1); AID 504766; hit rate 0.99% among 340,000; inhibition, % at 6.75 µM; HEK293 Gal4-DAX1 luciferase reporter, luminescence;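 active = inhibition above the mean over all tested compounds plus 3 SD, cut at about 4.2% in these data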;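 note: 0% = DAX1-transfected cells with DMSO and 100% = empty-vector control cells with DMSO; inhibition shows as a rise in luminescence from relieved DAX1 repression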
Target sequence (P51843 207-470 limits assumed): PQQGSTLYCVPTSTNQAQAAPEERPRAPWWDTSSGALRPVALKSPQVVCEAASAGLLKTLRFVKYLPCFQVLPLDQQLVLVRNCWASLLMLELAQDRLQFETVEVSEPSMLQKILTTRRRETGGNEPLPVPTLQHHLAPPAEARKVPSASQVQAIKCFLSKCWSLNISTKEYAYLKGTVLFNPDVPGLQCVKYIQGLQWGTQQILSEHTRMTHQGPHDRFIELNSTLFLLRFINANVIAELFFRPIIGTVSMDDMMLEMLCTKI
DAX1 inh-2 – blocks DAX1 repression of SF-1 activated StAR promoter | inhibition, % at 6.8 µM | hit rate 1.1% among 370,000 | HEK293T StAR-luciferase reporter, SF-1/DAX-1 repression relief;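 active = inhibition above the mean over all tested compounds plus 3 SD, cut at about 3.6% in these data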;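 note: 0% = DAX-1 cells with DMSO and 100% = cells lacking DAX-1 with DMSO; higher inhibition means more luminescence from relief of DAX-1 repression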
DAX1 conf – NR0B1 (human) inhibition, confirmation | shares compounds with DAX1 inh-2 | HEK293T StAR-promoter luciferase reporter, SF-1/DAX-1 repression | inhibition, % at 6.8 µM | hit rate 87% among 2,400;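 active = inhibition above the average of every tested compound plus 3 SD, cut at about 3.8% in these data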;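 note: 0% = DAX-1 cells with DMSO and 100% = no DAX-1 control cells with DMSO; active compounds raise luminescence by relieving repression of the StAR reporter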
SF1 mutant ctr – nonselective inhibitor or artifact in SF-1 mutant DAX1 counter-screen; shares compounds with DAX1 inh-2; HEK293 StAR-luciferase, SF-1 AF2 mutant, luminescence; inhibition, % at 6.8 µM; hit rate 78% among 2,400; AID 652136;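 active = inhibition above the mean of all tested compounds plus 3 SD, cut at about 3% in these data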;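 note: 0% = DAX-1 transfected cells with DMSO and 100% = cells without DAX-1 with DMSO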
SMARCA2 act conf – confirmation of SMARCA2 (BRM) function activators; shares compounds with SMARCA2 activ; MG213 cells, MMTV-luciferase with dexamethasone, luminescence, overnight; MG213 cells expressing E1A, Rb sequestered; DMSO wells 0%, reference activator 100%; activation, % at 9.1 µM; hit rate 30% among 3,500; AID 652260;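 active = activation above its plate's cutoff, the mean activation of tested wells plus 3 SD, cut at about 7.9% in these data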
GAL4-VP16 Luc – counter-screen for SMARCA2 activators: GAL4-VP16 luciferase reporter activation | shares compounds with SMARCA2 activ | HEK293 GAL4-VP16 pG5luc reporter, luciferase luminescence; scaled: DMSO wells 0%, SAHA wells 100% | activation, % at 9.1 µM | hit rate 41% among 3,500;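 active = activation above the solvent-only control well mean plus 3 SD, averaged across control plates, cut at about 5.2% in these data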
An asterisk follows results filed as active; . = no result shown. Sampled rows, rich in hits. Any-hit rate of the full collection: about 4.8%.

SMILES	hgDAF-12 ag	hcDAF12 agonist	ssDAF-12 act	SMARCA2 activ	DAX1 inh-1	DAX1 inh-2	DAX1 conf	SF1 mutant ctr	SMARCA2 act conf	GAL4-VP16 Luc
FC(F)(F)c1nnc2c(Sc3ccccc3)nc3ccccc3n12	5.6	4.1	-0.4	-0.1	0.0	0.5	.	.	.	.
Cc1ccccc1NC(=O)N(C)[C@H]1C[C@H]2c3[nH]c4c(-c5ccc6c(c5)OCO6)cccc4c3CCN2C[C@H]1[C@H](C)O	5.6	-0.5	-1.0	-3.0	.	-0.1	.	.	.	.
O=C(NCCc1ccc(Cl)cc1)c1ccc2nccnc2c1	8.4	3.8	-0.4	9.4*	2.0	5.4*	8.2*	7.9*	9.6*	9.9*
Cc1ccc2nc(-c3ccc(F)cc3)c(Cc3cccc(Cl)c3)n2c1	9.0	2.9	0.0	12.8*	.	9.6*	7.5*	4.3*	7.3	7.3*
CN(C)CCNC(=S)Nc1ccc(-c2nc3ccccc3[nH]2)cc1	12.8*	4.4	-0.1	8.3*	3.4	5.0*	12.3*	8.7*	16.3*	5.9*
Cc1cccnc1NC(=O)c1sc2ccccc2c1Cl	13.2*	3.5	-0.1	8.5*	1.2	10.1*	11.3*	5.3*	17.6*	7.8*
COCC(=O)Nc1nc2n(n1)C(c1ccc(OC)cc1)CC(c1ccc(OC)cc1)N2 (stereo unspecified)	0.2	-0.6	-1.7	-1.2	-0.9	0.2	.	.	.	.
COc1ccc2c(c1)[C@]1(C(=O)N2C)C2=C(CCCC2=O)Oc2cc(C)oc(=O)c21	0.3	-1.8	-0.8	0.0	.	-0.9	.	.	.	.
Cc1ccc2nc(-c3ccc(F)cc3)c(Cc3cccc(F)c3)n2c1	11.1*	4.0	-0.2	8.6*	.	4.8*	4.1*	4.6*	2.8	1.4
O=C(NNC(=S)Nc1ccccc1)c1cccnc1	2.9	0.0	-1.2	8.8*	0.2	5.1*	3.6*	5.6*	-2.4	5.4*
COC(=O)[C@]12C[C@H](CC(=O)NCc3ccccc3)C(=O)N(Cc3cccc4ccccc34)C1=C[C@H](COCc1ccccc1)O[C@@H]2C	0.8	-0.7	0.5	-3.0	.	-0.9	.	.	.	.
C[C@H](O)[C@@H]1CN2CCc3ccc(N4CCOCC4)cc3[C@@H]2C[C@@H]1N(C)CC1CCCCC1	-0.9	0.0	-1.2	-1.3	.	-0.8	.	.	.	.
COc1ccc(-c2coc3cc(O)ccc3c2=O)cc1O	13.1*	1.3	0.3	8.0*	3.6	5.0*	6.5*	3.3*	13.2*	10.8*
CN(CCOC(=O)CCCc1ccccc1)C1CN(Cc2cn(Cc3ccccc3F)nn2)S(=O)(=O)C1 (stereo unspecified)	1.1	-1.6	-1.2	-2.6	.	-0.7	.	.	.	.
Nc1ccccc1SCC(=O)N1CCc2ccccc21	4.2	1.4	-1.2	5.1	1.0	1.8	.	.	.	.
COC(=O)C1CN(Cc2cn(Cc3ccc(F)cc3)nn2)CCS(=O)(=O)N1Cc1ccccc1 (stereo unspecified)	-2.0	-0.6	-2.3	-3.1	.	-1.1	.	.	.	.
C/C(=N/NC(=O)c1ccoc1C)c1cccs1	8.8	4.6	-0.2	13.3*	.	7.8*	12.2*	7.3*	9.2*	5.2*
CSc1ccccc1OCc1cc(C(=O)N2CCSCC2)no1	11.6*	5.1	-0.6	13.1*	2.3	5.3*	5.4*	3.4*	9.6*	10.4*
O=S(=O)(c1cccs1)N1CN(CC2CCCO2)c2nc3ccccc3nc21 (stereo unspecified)	-0.2	-1.7	-1.2	-0.3	-0.1	0.7	.	.	.	.
COc1ccccc1NS(=O)(=O)c1cc(NC(=O)c2ccc(NC(C)=O)cc2)ccc1N1CCOCC1	-4.3	-1.4	-1.4	17.5*	1.6	7.0*	10.5*	0.3	16.2*	2.9
